PBM binding z-score data for six sequences are collected here from the supplement of paper PMC6555819.

Assay in all cases: PBM binding z-score (relative to random genomic background probes); higher = stronger binding; sequences stand for … in GC…GCGATTGACAGCGTAGAATGAAGG
For assay [1], the system named is FXR:RXRa (NR concentration 270 nM, RXRa partner concentration 90 nM). Summed up:
(§1)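 Each nuclear receptor dimer, without ligand, was incubated for 1 h on custom Agilent 4×180K protein-binding microarrays. Binding was detected with antibodies against each partner (one per run), and scanned fluorescence was regression-normalized. The binding z-scores are referenced to random human genomic background probes.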

The subject of assay [2] is LXRa:RXRa (NR concentration 270 nM, RXRa partner concentration 90 nM). Summed up: as §1
The subject of assay [3] is LXRa homodimer (NR concentration 270 nM). The gist of the method: as §1
In assay [4] the test system is LXRb:RXRa (NR concentration 270 nM, RXRa partner concentration 90 nM). The gist of the method:
as §1

The subject of assay [5] is LXRb homodimer (NR concentration 270 nM). The gist of the method:
as §1

Assay [6] concerns PPARa:RXRa (NR concentration 270 nM, RXRa partner concentration 90 nM). Summed up:
as §1

In assay [7] the test system is PPARg:RXRa (NR concentration 180 nM, RXRa partner concentration 90 nM). The gist of the method: as §1
Assay [8] relates to PPARg:RXRa 270nM:90nM, anti-RXR (NR concentration 270 nM, RXRa partner concentration 90 nM). Summed up:
as §1

Assay [9] deals with PPARg:RXRa 30nM:10nM, anti-RXR (NR concentration 30 nM, RXRa partner concentration 10 nM). Summed up:
as §1

Assay [10] has as its system PPARg:RXRa 90nM:30nM, anti-RXR (NR concentration 90 nM, RXRa partner concentration 30 nM). Summed up:
as §1

In assay [11] the test system is PPARg:RXRa DBDmut IVT, anti-RXR (DBD mutation: RXRa K156A/R161A, NR concentration 270 nM, RXRa partner concentration 90 nM). Summed up:
as §1

Assay [12] relates to PPARg:RXRa IVT, anti-PPARg (NR concentration 270 nM, RXRa partner concentration 90 nM). The gist of the method:
as §1

For assay [13], the system named is PPARg DBDmut:RXRa IVT, anti-PPARg (DBD mutation: PPARg1 K132A/R137A, NR concentration 270 nM, RXRa partner concentration 90 nM). Summed up: as §1
In assay [14] the test system is PPARg DBDmut IVT, anti-PPARg (DBD mutation: PPARg1 K132A/R137A, NR concentration 270 nM). The gist of the method: as §1
The test system of assay [15] is PPARg homodimer (NR concentration 180 nM). Summed up: as §1
Assay [16] deals with PXR:RXRa (NR concentration 270 nM, RXRa partner concentration 90 nM). The gist of the method:
as §1

The subject of assay [17] is PXR homodimer (NR concentration 270 nM). Summed up:
as §1

Assay [18] concerns RARa:RXR (NR concentration 270 nM, RXRa partner concentration 90 nM). Summed up:
as §1

Assay [19] concerns RARa homodimer (NR concentration 270 nM). The gist of the method: as §1
Assay [20] has as its system RARb:RXRa (NR concentration 270 nM, RXRa partner concentration 90 nM). Summed up:
as §1

With ATATGTATGTTAAGGGTCATTCAGGTTGGTTCGC, the PBM binding z-score in [1] was found to be 4.05; in assay [2] it was 4.15; in assay [3] it was 3.41; in assay [4], 4.46; in assay [5], 1.5; in assay [6], 5.66. Besides, the PBM binding z-score is 8.29 in assay [7]; 7.83 in assay [8]; 8.13 in [9]; 8.7 in [10]; 3.13 in [11]; 4.91 in [12]. Further, the PBM binding z-score in [13] came to 2.02; in [14], 1.65; in assay [15] it was 2.83; in [16], 4.73; in assay [17] it was 2.03; in [18], 4.22. Moreover, the PBM binding z-score stood at 1.18 in assay [19] and 3.31 in assay [20].

For the sequence AGATCGAGGGCAATGAGTTGATAGCACGGGTGGC, the PBM binding z-score was 0.45 in assay [1]; 0.121 in assay [2]; -0.246 in assay [3]; -0.143 in [4]; -0.369 in [5]; 1.14 in [6]. Also, the PBM binding z-score in [7] was determined as 1.16; in assay [8], 0.568; in assay [9], 0.0147; in assay [10] it was 0.283; in [11] it was 2.97; in assay [12], 2.42. For the same sequence, the PBM binding z-score in assay [13] is 0.184; in assay [14] it was -0.0429; in assay [15], 0.453; in [16], 1.53; in [17], 3.29; in assay [18], 0.437. Also, the figures for the PBM binding z-score in [19] and in [20] were 0.369 and 2.12, respectively.

In the case of GTACCAAGGTGAATACGTCGTTGATGAGTAGGCG, the PBM binding z-score in assay [1] was 0.119; in [2] it was -0.0604; in assay [3], -0.411; in [4] it was -0.17; in assay [5], -0.867; in assay [6], 0.781. Moreover, the PBM binding z-score in assay [7] was 0.854; in [8] it was 0.362; in [9], 0.117; in [10] it was 0.456; in [11], 1.17; in [12] it was 1.59. In addition, the PBM binding z-score is -0.251 in assay [13]; -0.137 in [14]; -0.116 in assay [15]; -0.261 in [16]; -0.456 in [17]; 0.186 in [18]. The PBM binding z-score in assay [19] was 0.0524; in assay [20], 1.03.

As to CGTCCAAGGTCAAGGTCAGTGTAAGAGACTCGAA, the PBM binding z-score was 7.52 in [1]; 5.66 in assay [2]; 1.6 in assay [3]; 4.66 in [4]; 0.633 in [5]; 5.87 in assay [6]. For the same sequence, the PBM binding z-score stood at 6.25 in assay [7]; 6.02 in assay [8]; 2.39 in [9]; 4.8 in [10]; 3.46 in [11]; 4.48 in assay [12]. Besides, the PBM binding z-score in assay [13] was determined as 2.06; in assay [14], 0.0248; in assay [15] it was 3.45; in assay [16] it was 5.09; in assay [17], 1.07; in assay [18], 5.28. The results for the PBM binding z-score in assay [19] and in assay [20] were 2.14 and 5.47, respectively.

Regarding TCAAGTAGGTTAGTCGGGGCATTCAGCCAACATA, the PBM binding z-score in assay [1] stood at 0.926; in [2] it was 0.645; in assay [3], 0.0892; in assay [4] it was 1.03; in assay [5] it was 0.134; in assay [6], 1.68. Besides, the PBM binding z-score in assay [7] came out at 1.07; in assay [8], 2.48; in [9] it was 3.63; in [10] it was 3.14; in assay [11], 4.81; in assay [12] it was 4.14. The PBM binding z-score in assay [13] came to 0.386; in assay [14], 1.15; in [15] it was 1.35; in assay [16], 0.801; in assay [17], 0.708; in assay [18] it was 0.739. For the same sequence, the values for the PBM binding z-score in assay [19] and in assay [20] were 0.814 and 0.917, respectively.

Regarding CATTCAGGGTCAGCTAGGCCAGAGTAGGGACGGC, the PBM binding z-score in assay [1] was 5.24; in assay [2], 4.08; in assay [3] it was 0.181; in [4], 2.92; in assay [5] it was 1.42; in assay [6] it was 4.82. In addition, the PBM binding z-score in assay [7] amounted to 3.87; in assay [8] it was 3.94; in assay [9], 1.29; in [10], 2.81; in assay [11] it was 1.6; in assay [12], 3.11. The PBM binding z-score stood at 2.17 in assay [13]; 0.968 in assay [14]; 1.47 in [15]; 2.74 in assay [16]; 0.0308 in [17]; 3.58 in assay [18]. For the same sequence, the figures for the PBM binding z-score in assay [19] and in assay [20] were 0.262 and 4.42, respectively.
